High-throughput results (PubChem)
MEP2 TOR yeast = modulators of MEP2-GFP levels in yeast, primary screen, S. cerevisiae, multiplex flow cytometry, MLPCN library | GFP response vs DMSO, % at 10 µM | S. cerevisiae MEP2-GFP strain, 3 h; 100% = DMSO control level | actives 0.51% (n = 330,000);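 active = GFP response versus DMSO above a set limit, roughly screen mean plus 3 SD, cut at about 180% in these data; inconclusive = fewer than 70 cells counted for a yeast strain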;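 also: median GFP fluorescence of the barcode-gated MEP2-GFP cells per well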
CIT2-GFP yeast = modulators of CIT2-GFP expression in yeast, primary screen, S. cerevisiae, GFP fusion, multiplex flow cytometry, MLPCN library; GFP response vs DMSO, % at 10 µM; S. cerevisiae CIT2-GFP strain, 3 h; 100 means same as DMSO wells; actives 0.065% (n = 320,000);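 active = GFP response relative to DMSO above a set limit, near the screen mean plus 3 SD, cut at about 150% in these data; inconclusive = Fewer than 70 cells measured for a yeast strain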;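 also: ratio of well median GFP fluorescence to mean of DMSO wells on the plate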
AGP1-GFP MLPCN = modulators of AGP1-GFP expression in yeast TOR pathway, primary screen, cell-based, multiplex flow cytometry, S. cerevisiae, MLPCN library; 3 h; GFP as percent of DMSO wells; actives 0.02% (n = 320,000); GFP response vs DMSO, % at 10 µM;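 active = GFP response relative to DMSO above a set limit, near screen average plus 3 SD, cut at about 150% in these data; inconclusive = fewer than 70 cells counted for the yeast strain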;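 also: median GFP channel fluorescence of the gated AGP1 strain per well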
LAP4 TOR yeast = modulators of LAP4-GFP expression in yeast, primary screen, S. cerevisiae, multiplex flow cytometry, MLPCN library; 3 h; median GFP as percent of DMSO wells; GFP response vs DMSO, % at 10 µM; actives 0.34% (n = 320,000);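 active = GFP response vs DMSO above a set limit, about the screen mean plus 3 SD, cut at about 150% in these data; inconclusive = under 70 cell events counted for the yeast strain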
RPL19A-GFP yeast = RPL19A-GFP expression modulators in yeast, primary screen, cell-based, S. cerevisiae, multiplex flow cytometry, MLPCN | percent response vs DMSO, % at 10 µM | actives 0.3% (n = 330,000) | S. cerevisiae RPL19A-GFP strain, 3 h; stronger effect = lower value;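 active = percent response vs DMSO below 50%; inconclusive = fewer than 70 events counted for the yeast strain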;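 also: median channel GFP fluorescence of the barcoded RPL19A-GFP strain; ratio of sample median GFP to plate DMSO average so 100% = DMSO; lower means less RPL19A-GFP as with rapamycin TOR inhibition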
An asterisk follows results filed as active; ? = inconclusive; . = no result shown; [ ] = dose if it differs, or a comment. Hits are enriched below; roughly 0.92% of the tested compounds scored in any of these assays.

SMILES	MEP2 TOR yeast	CIT2-GFP yeast	AGP1-GFP MLPCN	LAP4 TOR yeast	RPL19A-GFP yeast
COC(=O)CCC(=O)OC1(C)C(=O)C=C2C=C(c3ccsc3)OC=C2C1=O (stereo unspecified)	104	87	94	94	102
CCOc1ccccc1N(CC(=O)Nc1cccnc1)S(C)(=O)=O	552*[may fluoresce violet]	?	.	98	40*[may fluoresce violet]
COc1ccccc1-c1nnc(SCC(=O)N2CCOCC2)n1-c1ccccc1	100	103	99	98	95
CCc1ccc(C2=NN(C(C)=O)C(c3ccco3)C2)cc1 (stereo unspecified)	79	?	?	156*[may fluoresce violet]	43*[may fluoresce violet]
Cc1cccc(Sc2c(C=O)c3ccccc3n2C)c1	228*[may fluoresce violet]	?	?	55	65
CCOC(=O)C(=CNNc1cccc(Cl)c1)C(=O)OCC	98	105	103	154*	98
COc1ccccc1OCCNC(=O)C1CC(=O)N(Cc2ccc(C)cc2)C1 (stereo unspecified)	97	97	100	97	91
CCC(=O)N/C(N)=N/c1nc2ccccc2o1	110	92	100	176*	87
CCOC(=O)CNc1nc(C#N)nc(N2CCOCC2)n1	192*[may fluoresce violet]	?	?	89	45*[may fluoresce violet]
Cc1c(C(=O)N2CCN(S(=O)(=O)c3cc(F)ccc3F)CC2)oc2ccccc12	99	103	100	106	101
Cn1nc(-c2ccccc2)cc1NC(=O)C1CCCCC1	110	101	104	101	106
CCN(CC(F)(F)C(F)F)S(=O)(=O)c1ccc(NC(=O)OC)cc1	?	?	?	?	14*[may fluoresce violet]
CCOc1ccc(CNC(=O)CCCn2ccc3cc(S(=O)(=O)N4CCCC4)ccc32)cc1	154	?	14	81	22*[may fluoresce violet]
COc1ccc(C(=O)N/C(=C\c2cn(C)c3ccccc23)C(=O)NCCCn2ccnc2)cc1	181*[may fluoresce violet]	?	?	91	61
Cc1cc(Cl)ccc1OCCCC(=O)N1CCOCC1	222*[may fluoresce violet]	?	?	75	36*[may fluoresce violet]
CN(C)c1ccc(N=Cc2nc(-c3ccccc3)oc2O)cc1	84	93	88	72	84
COc1ccc(NC(=O)c2cnn3c(C(F)(F)F)cc(-c4ccco4)nc23)cc1OC	250*[may fluoresce violet]	?	27	85	.
O=C(NCc1ccccc1)c1cc[n+](Cc2ccccc2)cc1	102	94	98	101	98
C[C@H](NC(=O)c1ccccc1)C(=O)OCC(=O)Nc1sccc1C(N)=O	106	117	105	98	103
Cc1cc(Oc2ccccc2)nc(NCc2ccccc2)n1	104	91	99	99	95
O=[N+]([O-])c1ccc(N2CCN(Cc3ccccc3)CC2)c(S(=O)(=O)N2CCOCC2)c1	235*[may fluoresce violet]	?	30	90	.
C=CCCC(=O)N1CCC(n2nccc2NC(=O)c2ccc(OC)cc2)CC1	124	?	?	79	31*[may fluoresce violet]
Cc1c(CC(=O)N[C@H](C(=O)O)C(C)C)c(=O)oc2cc3c(cc12)CCC(C)(C)O3	96	99	95	88	101
Cc1ccc(C(=O)N/C(=C\c2cn(C)c3ccccc23)C(=O)NCCCN2CCOCC2)cc1	260*[may fluoresce violet]	?	?	46	40*[may fluoresce violet]
Cc1ccc(N2C(=O)c3ccccc3NC2c2ccccc2O)cc1 (stereo unspecified)	200*	145	99	141	110
SMILES	MEP2 TOR yeast	CIT2-GFP yeast	AGP1-GFP MLPCN	LAP4 TOR yeast	RPL19A-GFP yeast
O=C(OC1CCOC1=O)C1CCN(S(=O)(=O)c2ccccc2)CC1 (stereo unspecified)	93	93	97	104	99
CC(C)n1c(=S)[nH]c2c1c(=O)[nH]c(=O)n2C	267*	116	34	90	.
CC(C)CN(C(=O)CSc1nc2ccccc2o1)c1c(N)n(Cc2ccccc2)c(=O)[nH]c1=O	102	95	112	115	101
O=[N+]([O-])c1cc2oc3c(c2c(C=NCc2ccccc2)c1O)CCCC3	258*[may fluoresce violet]	?	?	134	57
O=S(=O)(c1ccc(Cl)cc1)c1cnc(-c2cccnc2)nc1-c1ccccc1	221*[may fluoresce violet]	?	?	92	56
COc1ccc(S(=O)(=O)NCc2ccccn2)cc1NC(=O)c1ccccc1F	231*[may fluoresce violet]	?	15	87	58
CCOc1ccc(S(=O)(=O)Nc2cccc(C(=O)NCC(c3ccccc3)N(C)C)c2)cc1 (stereo unspecified)	104	107	110	104	103
CN(C)/C=C/C(=O)c1cnc(-c2ccc(Cl)cc2)s1	102	92	32	105	94
O=C1C2CC=CCC2C(=O)N1Nc1ccccc1 (stereo unspecified)	101	97	94	92	95
O=[N+]([O-])c1cc(CN2CCCC2)c2cccnc2c1O	97	88	94	99	89
O=C1c2cccc3c(N4CCCCC4)ccc(c23)C(=O)N1c1ccccn1	108	101	96	105	102
Cc1cc(Oc2nc3ccccn3c(=O)c2/C=C(\C#N)C(=O)NC2CCS(=O)(=O)C2)ccc1Cl (stereo unspecified)	533*[may fluoresce violet]	?	13	81	60
O=C(NCC(c1ccccc1Cl)N1CCCC1)C1CCN(C(=O)Nc2ccccc2)CC1 (stereo unspecified)	106	97	109	109	105
CCN(CC)S(=O)(=O)c1cccc(C(=O)NCC(c2ccccc2)N(C)C)c1 (stereo unspecified)	123	79	121	204*	115
CS(=O)(=O)c1ccc(NC(=O)CCN2C(=O)C3CC=CCC3C2=O)cc1 (stereo unspecified)	99	94	104	98	98
O=C(/C=C/c1c(F)cccc1Cl)c1ccc(O)cc1	87	72	87	249*	78
CC(=O)c1cccc([N+](=O)[O-])c1	97	93	98	99	95
N#Cc1c(F)cccc1N1CCN(Cc2ccc3c(c2)OCO3)CC1	107	99	98	95	95
Cc1ccc(O)c(C(=O)c2coc(=N)c(C(=O)NC(C)C)c2)c1	274*[may fluoresce violet]	?	?	118	22*[may fluoresce violet]
COc1cc(C=O)ccc1OC(=O)Nc1ccccc1	103	110	105	88	95
NC(=O)C1CCN(c2cc(N3CCOCC3)ccc2[N+](=O)[O-])CC1	101	96	104	111	97
O=C(CCCC(=O)NCC1CCCO1)NCC1CCCO1 (stereo unspecified)	111	112	108	107	105
N=c1c(C(=O)NCc2ccco2)cc2c(=O)n3ccccc3nc2n1CC1CCCO1 (stereo unspecified)	266*[may fluoresce violet]	?	?	84	27*[may fluoresce violet]
